This is an account of results in the supplement of paper PMC10849652.

Targets with a hit are over-represented here; the source holds about 7,900 in all. About 0.6% of all pairs of compound and target were hits.

Sequence of UniProt Q9Y5X3 (Q9Y5X3 whole entry, looked up): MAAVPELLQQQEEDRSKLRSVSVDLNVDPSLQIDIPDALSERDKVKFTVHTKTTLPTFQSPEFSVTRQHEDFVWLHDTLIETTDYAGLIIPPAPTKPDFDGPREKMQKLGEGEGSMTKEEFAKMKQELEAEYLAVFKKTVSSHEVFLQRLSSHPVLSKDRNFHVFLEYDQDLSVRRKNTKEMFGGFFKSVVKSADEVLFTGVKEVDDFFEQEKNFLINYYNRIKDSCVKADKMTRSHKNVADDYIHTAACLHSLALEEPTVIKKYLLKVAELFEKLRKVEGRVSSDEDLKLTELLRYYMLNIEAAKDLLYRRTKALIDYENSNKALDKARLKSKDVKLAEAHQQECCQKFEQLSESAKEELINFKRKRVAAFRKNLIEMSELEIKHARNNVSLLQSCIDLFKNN
Sequence of UniProt P04183 (P04183 whole entry, looked up): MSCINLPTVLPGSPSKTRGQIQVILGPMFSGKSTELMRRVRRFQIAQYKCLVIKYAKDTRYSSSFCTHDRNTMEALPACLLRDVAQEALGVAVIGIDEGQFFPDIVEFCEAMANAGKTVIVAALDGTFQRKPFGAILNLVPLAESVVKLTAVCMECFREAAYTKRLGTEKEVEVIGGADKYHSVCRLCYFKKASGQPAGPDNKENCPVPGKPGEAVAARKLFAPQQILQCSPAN
Sequence of UniProt P51692 (P51692 whole entry, looked up): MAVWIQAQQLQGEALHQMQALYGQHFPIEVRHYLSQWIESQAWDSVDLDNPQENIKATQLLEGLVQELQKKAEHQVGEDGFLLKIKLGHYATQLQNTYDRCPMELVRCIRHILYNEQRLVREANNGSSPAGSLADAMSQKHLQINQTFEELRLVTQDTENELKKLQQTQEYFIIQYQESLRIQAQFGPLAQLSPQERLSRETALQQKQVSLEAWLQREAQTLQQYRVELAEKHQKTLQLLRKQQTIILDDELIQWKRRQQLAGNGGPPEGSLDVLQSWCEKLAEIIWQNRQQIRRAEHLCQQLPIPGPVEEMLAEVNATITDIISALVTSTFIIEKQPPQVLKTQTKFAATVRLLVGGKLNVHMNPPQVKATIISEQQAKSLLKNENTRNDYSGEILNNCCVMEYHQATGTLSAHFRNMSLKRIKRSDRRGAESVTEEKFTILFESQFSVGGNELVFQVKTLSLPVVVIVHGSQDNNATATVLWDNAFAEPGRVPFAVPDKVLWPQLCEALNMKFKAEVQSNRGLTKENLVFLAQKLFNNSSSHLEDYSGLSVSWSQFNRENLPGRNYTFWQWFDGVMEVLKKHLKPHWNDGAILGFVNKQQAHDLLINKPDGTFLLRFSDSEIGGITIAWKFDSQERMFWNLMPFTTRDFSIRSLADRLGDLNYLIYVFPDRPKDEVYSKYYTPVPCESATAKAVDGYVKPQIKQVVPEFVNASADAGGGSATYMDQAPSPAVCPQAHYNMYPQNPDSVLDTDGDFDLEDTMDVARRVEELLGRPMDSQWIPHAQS
Sequence of UniProt Q13596 (Q13596 whole entry, looked up): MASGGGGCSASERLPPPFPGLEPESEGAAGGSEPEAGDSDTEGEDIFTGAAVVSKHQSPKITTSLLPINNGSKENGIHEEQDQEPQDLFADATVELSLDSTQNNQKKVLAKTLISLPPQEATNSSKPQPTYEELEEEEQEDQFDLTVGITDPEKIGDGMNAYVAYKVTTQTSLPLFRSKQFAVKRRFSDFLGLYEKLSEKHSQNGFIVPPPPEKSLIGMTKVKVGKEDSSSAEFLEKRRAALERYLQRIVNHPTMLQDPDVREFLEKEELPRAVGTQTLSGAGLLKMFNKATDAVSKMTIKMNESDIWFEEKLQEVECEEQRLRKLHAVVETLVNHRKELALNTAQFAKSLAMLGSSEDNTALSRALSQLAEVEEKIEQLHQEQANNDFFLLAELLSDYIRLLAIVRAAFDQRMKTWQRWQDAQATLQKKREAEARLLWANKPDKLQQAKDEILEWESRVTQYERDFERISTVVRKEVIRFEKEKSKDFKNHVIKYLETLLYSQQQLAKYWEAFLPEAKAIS
Sequence of UniProt Q8NEW0 (Q8NEW0 whole entry, looked up): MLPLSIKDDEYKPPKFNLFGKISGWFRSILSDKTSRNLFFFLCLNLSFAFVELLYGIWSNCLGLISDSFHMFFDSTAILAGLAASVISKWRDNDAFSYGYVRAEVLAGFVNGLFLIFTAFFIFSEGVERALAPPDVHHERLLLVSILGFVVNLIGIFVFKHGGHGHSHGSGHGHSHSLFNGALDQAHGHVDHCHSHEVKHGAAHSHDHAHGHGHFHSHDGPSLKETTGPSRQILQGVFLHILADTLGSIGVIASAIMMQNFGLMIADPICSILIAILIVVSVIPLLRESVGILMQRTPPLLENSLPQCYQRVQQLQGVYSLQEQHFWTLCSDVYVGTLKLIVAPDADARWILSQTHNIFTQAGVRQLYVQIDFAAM
Sequence of UniProt P62072 (P62072 whole entry, looked up): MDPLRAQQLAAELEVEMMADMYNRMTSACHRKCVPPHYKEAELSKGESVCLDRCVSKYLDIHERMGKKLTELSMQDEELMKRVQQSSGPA
Sequence of UniProt Q92797 (Q92797 whole entry, looked up): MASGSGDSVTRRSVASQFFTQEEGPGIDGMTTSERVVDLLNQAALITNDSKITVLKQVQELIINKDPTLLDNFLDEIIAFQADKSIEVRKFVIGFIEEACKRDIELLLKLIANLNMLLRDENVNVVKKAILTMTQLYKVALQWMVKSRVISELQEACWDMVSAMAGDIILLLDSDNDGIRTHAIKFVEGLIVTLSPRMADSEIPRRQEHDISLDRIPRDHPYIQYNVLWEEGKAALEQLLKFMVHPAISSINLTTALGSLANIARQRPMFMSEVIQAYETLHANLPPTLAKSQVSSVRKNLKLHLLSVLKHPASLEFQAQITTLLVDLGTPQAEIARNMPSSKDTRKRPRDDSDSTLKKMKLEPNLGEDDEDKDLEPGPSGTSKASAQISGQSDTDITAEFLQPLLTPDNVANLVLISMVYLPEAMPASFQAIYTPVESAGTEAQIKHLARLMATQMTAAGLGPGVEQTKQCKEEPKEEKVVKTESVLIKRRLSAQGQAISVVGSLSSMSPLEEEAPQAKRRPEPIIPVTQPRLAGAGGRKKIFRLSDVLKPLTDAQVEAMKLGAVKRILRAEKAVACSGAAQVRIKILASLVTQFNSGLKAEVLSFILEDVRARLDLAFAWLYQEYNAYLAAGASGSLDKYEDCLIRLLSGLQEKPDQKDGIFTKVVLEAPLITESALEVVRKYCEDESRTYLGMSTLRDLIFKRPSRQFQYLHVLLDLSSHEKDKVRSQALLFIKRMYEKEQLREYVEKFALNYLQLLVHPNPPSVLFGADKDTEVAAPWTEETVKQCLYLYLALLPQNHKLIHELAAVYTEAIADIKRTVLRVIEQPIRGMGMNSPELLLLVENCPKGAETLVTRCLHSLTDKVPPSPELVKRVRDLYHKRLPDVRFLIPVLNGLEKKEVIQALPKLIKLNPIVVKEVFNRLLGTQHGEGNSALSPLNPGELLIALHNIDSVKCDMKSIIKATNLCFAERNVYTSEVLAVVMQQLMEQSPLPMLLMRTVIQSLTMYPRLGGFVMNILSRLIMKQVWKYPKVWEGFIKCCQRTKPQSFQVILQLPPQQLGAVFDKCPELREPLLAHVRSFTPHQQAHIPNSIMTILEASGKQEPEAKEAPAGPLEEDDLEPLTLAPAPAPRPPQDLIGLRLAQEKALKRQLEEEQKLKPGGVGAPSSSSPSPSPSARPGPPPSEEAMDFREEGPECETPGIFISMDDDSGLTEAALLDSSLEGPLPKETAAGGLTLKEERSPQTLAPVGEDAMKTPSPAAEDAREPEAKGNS
Sequence of UniProt Q9UDY2 (Q9UDY2 whole entry, looked up): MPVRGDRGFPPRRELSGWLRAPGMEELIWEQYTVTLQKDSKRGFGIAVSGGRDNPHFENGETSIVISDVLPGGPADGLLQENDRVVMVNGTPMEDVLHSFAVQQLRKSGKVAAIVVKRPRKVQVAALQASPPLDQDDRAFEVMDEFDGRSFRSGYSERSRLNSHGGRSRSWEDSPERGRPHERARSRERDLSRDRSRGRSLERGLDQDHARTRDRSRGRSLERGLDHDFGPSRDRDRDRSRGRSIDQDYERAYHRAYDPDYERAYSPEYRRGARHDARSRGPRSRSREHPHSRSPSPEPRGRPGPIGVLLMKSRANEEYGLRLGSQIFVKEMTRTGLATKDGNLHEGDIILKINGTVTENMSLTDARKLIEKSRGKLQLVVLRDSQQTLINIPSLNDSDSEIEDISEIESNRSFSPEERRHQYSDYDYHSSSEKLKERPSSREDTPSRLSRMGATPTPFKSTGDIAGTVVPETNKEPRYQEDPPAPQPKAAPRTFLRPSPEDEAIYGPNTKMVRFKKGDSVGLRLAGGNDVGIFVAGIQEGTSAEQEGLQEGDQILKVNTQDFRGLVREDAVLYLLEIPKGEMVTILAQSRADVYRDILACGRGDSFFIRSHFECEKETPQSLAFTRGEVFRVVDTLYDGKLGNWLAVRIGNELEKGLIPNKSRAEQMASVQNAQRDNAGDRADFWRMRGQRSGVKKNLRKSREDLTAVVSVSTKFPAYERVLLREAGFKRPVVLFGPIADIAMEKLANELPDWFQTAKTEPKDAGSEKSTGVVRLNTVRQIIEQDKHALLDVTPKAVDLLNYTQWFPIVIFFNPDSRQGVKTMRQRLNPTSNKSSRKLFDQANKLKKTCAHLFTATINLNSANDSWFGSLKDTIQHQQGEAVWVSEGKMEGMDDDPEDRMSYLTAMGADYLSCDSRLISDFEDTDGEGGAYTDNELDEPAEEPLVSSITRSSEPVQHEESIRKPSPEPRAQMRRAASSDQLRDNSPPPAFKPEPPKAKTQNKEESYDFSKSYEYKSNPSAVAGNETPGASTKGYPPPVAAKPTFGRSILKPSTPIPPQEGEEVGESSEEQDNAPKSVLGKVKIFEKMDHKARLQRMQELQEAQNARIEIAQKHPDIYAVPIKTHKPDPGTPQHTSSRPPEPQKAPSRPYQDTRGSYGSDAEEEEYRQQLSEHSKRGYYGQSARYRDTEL

Compound in the first test: C[C@@H]1COCCN1C2=NC(=NC(=C2)C3(CC3)S(=O)(=O)C)C4=C5C=CNC5=CC=C4
The test is described as follows: log2 fold change, soluble protein after heating vs DMSO (PISA); higher = thermal stabilisation; K562 cells, 10 uM, 30 min; active = over 0.2 and 3.5 SD of the protein, either way, in both replicates (recomputed). The procedure, abridged: (§1)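 Quantification of soluble protein used TMTpro 16plex LC-MS/MS, with channel sums equalised. Samples were the supernatant after 21,000xg for 90 min of pooled aliquots from K562 cells (2×10^6 cells/mL) treated with 10 μM compound for 30 min, heated for 3 min over 48°C-58°C, and extracted in PBS with 0.5% NP-40 at 4°C. Values, from duplicates, describe thermal stability against control samples on a log2 fold-change scale.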
For STAT5B (UniProt P51692), the log2 fold change was -0.037 (inactive).

Turning to STAT3 (UniProt P40763), the log2 fold change is 0.105 (inactive).

STAM2 (UniProt O75886): the log2 fold change is 0.041 (inactive).

Regarding TIAL1 isoform 2 (UniProt Q01085), the log2 fold change was 0.023 (inactive).

Take SLC38A9 (UniProt Q8NBW4): the log2 fold change is 0.052 (inactive).

For the target STAT5A (UniProt P42229), the log2 fold change is 0.08 (inactive).

As to SNX5 (UniProt Q9Y5X3), the log2 fold change was 0.022 (inactive).

Turning to SMARCE1 (UniProt Q969G3), the log2 fold change was 0.048 (inactive).

For the target SRSF3 (UniProt P84103), the log2 fold change is -0.27 (inactive).

Turning to SMC5 (UniProt Q8IY18), the log2 fold change is 0.081 (inactive).

SNX1 (UniProt Q13596): the log2 fold change is 0.028 (inactive).

Take TARBP1 (UniProt Q13395): the log2 fold change was 0.028 (inactive).

As to STX17 (UniProt P56962), the log2 fold change is 0.025 (inactive).

As for SMARCAD1 isoform 2 (UniProt Q9H4L7), the log2 fold change was 0.088 (inactive).

As for TIMM10 (UniProt P62072), the log2 fold change was 0.099 (inactive).

SPCS2 (UniProt Q15005): the log2 fold change was 0.02 (inactive).

Regarding SMAP2 (UniProt Q8WU79), the log2 fold change is 0.015 (inactive).

Regarding TK1 (UniProt P04183), the log2 fold change was -0.008 (inactive).

Turning to TIMM44 (UniProt O43615), the log2 fold change was 0.056 (inactive).

In the case of TIMM29 (UniProt Q9BSF4), the log2 fold change is 0.065 (inactive).

For SRI (UniProt P30626), the log2 fold change was 0.159 (inactive).

Turning to SORT1 (UniProt Q99523), the log2 fold change was -0.019 (inactive).

Take SLC7A6 (UniProt Q92536): the log2 fold change was -0.173 (inactive).

SYF2 (UniProt O95926): the log2 fold change was -0.031 (inactive).

Regarding STK25 (UniProt O00506), the log2 fold change is -0.011 (inactive).

SYMPK (UniProt Q92797): the log2 fold change was 0.046 (inactive).

As for SP1 (UniProt P08047), the log2 fold change was -0.044 (inactive).

SSB (UniProt P05455): the log2 fold change is -0.085 (inactive).

In the case of STARD3NL (UniProt O95772), the log2 fold change is 0.055 (inactive).

As for SPG21 (UniProt Q9NZD8), the log2 fold change was 0.053 (inactive).

For SRP68 (UniProt Q9UHB9), the log2 fold change is -0.02 (inactive).

Consider TJP2 isoform 7 (UniProt Q9UDY2), for which the log2 fold change was 0.064 (inactive).

For SPPL2B (UniProt Q8TCT7), the log2 fold change was -0.072 (inactive).

Take SRSF7 (UniProt Q16629): the log2 fold change was -0.311 (inactive).

With SNW1 (UniProt Q13573), the log2 fold change was -0.062 (inactive).

On to TBC1D23 (UniProt Q9NUY8), for which the log2 fold change was 0.022 (inactive).

As for SLC30A7 (UniProt Q8NEW0), the log2 fold change was -0.022 (inactive).

Compound in a further test: C[C@H](C1=CC=C(C=C1)C(=O)NC2=C3C=CNC3=NC=C2)N
The description is as above. The procedure, abridged:
as §1
Consider STAT5B (UniProt P51692), for which the log2 fold change is -0.014 (inactive).

On to STAT3 (UniProt P40763), for which the log2 fold change is -0.063 (inactive).

As to STAM2 (UniProt O75886), the log2 fold change was -0.049 (inactive).

For the target TIAL1 isoform 2 (UniProt Q01085), the log2 fold change was -0.014 (inactive).

For SLC38A9 (UniProt Q8NBW4), the log2 fold change is 0.003 (inactive).

On to STAT5A (UniProt P42229), for which the log2 fold change was -0.036 (inactive).

Turning to SNX5 (UniProt Q9Y5X3), the log2 fold change was -0.014 (inactive).

On to SMARCE1 (UniProt Q969G3), for which the log2 fold change was 0.093 (inactive).

With SRSF3 (UniProt P84103), the log2 fold change was 0.128 (inactive).

In the case of SMC5 (UniProt Q8IY18), the log2 fold change is 0.036 (inactive).

Consider SNX1 (UniProt Q13596), for which the log2 fold change is -0.025 (inactive).

For TARBP1 (UniProt Q13395), the log2 fold change is -0.074 (inactive).

Consider STX17 (UniProt P56962), for which the log2 fold change is -0.171 (inactive).

Turning to SMARCAD1 isoform 2 (UniProt Q9H4L7), the log2 fold change is -0.054 (inactive).

On to TIMM10 (UniProt P62072), for which the log2 fold change was -0.006 (inactive).

Consider SPCS2 (UniProt Q15005), for which the log2 fold change was -0.036 (inactive).

For SMAP2 (UniProt Q8WU79), the log2 fold change is 0.04 (inactive).

Turning to TK1 (UniProt P04183), the log2 fold change was -0.097 (inactive).

Regarding TIMM44 (UniProt O43615), the log2 fold change is -0.015 (inactive).

Turning to TIMM29 (UniProt Q9BSF4), the log2 fold change is -0.033 (inactive).

Regarding SRI (UniProt P30626), the log2 fold change is -0.139 (inactive).

Take SORT1 (UniProt Q99523): the log2 fold change was -0.051 (inactive).

On to SLC7A6 (UniProt Q92536), for which the log2 fold change was -0.149 (inactive).

With SYF2 (UniProt O95926), the log2 fold change is 0.157 (inactive).

Turning to STK25 (UniProt O00506), the log2 fold change was -0.026 (inactive).

Consider SYMPK (UniProt Q92797), for which the log2 fold change is -0.026 (inactive).

As to SP1 (UniProt P08047), the log2 fold change is 0.042 (inactive).

Turning to SSB (UniProt P05455), the log2 fold change is -0.05 (inactive).

STARD3NL (UniProt O95772): the log2 fold change is -0.067 (inactive).

Turning to SPG21 (UniProt Q9NZD8), the log2 fold change is 0.013 (inactive).

SRP68 (UniProt Q9UHB9): the log2 fold change was 0.15 (inactive).

For TJP2 isoform 7 (UniProt Q9UDY2), the log2 fold change was -0.017 (inactive).

Consider SPPL2B (UniProt Q8TCT7), for which the log2 fold change is 0.006 (inactive).

Turning to SRSF7 (UniProt Q16629), the log2 fold change is 0.045 (inactive).

As to SNW1 (UniProt Q13573), the log2 fold change was 0.015 (inactive).

As for TBC1D23 (UniProt Q9NUY8), the log2 fold change was 0 (inactive).

Turning to SLC30A7 (UniProt Q8NEW0), the log2 fold change is -0.048 (inactive).
